Compounds with a hit are over-represented: about 18% of the library has one in this group of screens.
TDP1 cell noCPT: qHTS for Inhibitors of human tyrosyl-DNA phosphodiesterase 1 (TDP1): qHTS in cells in absence of CPT. actives 15% (n = 420,000). DT40 Tdp1-/- hTDP1 cells, no CPT, ATP luminescence, 48 h. Potency, µM (titrated, usually from 46.2 µM), for the others: top-dose activity change, negative = growth inhibition, hits mostly inhibitors; also: nearly all actives have a fitted effect of over 55% in size
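Stably hTDP1-transfected Tdp1-null chicken DT40 cells were treated with library compounds minus camptothecin and grown for at least 48 hr at 37 °C, after which cellular ATP was quantified by luminescence.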
VDR inhibitor: inhibitors of human vitamin D receptor; P11473; VDR-SRC2-3 peptide fluorescence polarization, 2 h; Potency, µM, without a hit: max response, negative = inhibition, hits mostly inhibitors; actives 0.93% (n = 400,000); AID 504847
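Inhibition of the VDR/SRC2-3 peptide interaction is quantified by fluorescence polarization. Compounds (23 nl, pintool) incubate with the reagents for 2 hours at ambient room temperature.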
KAT2A inh: GCN5L2 (KAT2A) acetyltransferase inhibition; Q92830; GCN5L2 HAT assay, ThioGlo1 CoA-SH fluorescence; Potency, µM (highest dose often 58.9 µM), for inactives: at the highest dose activity change, negative = inhibition, usual class: inhibitors; actives 0.21% (n = 390,000)
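Free CoA generated was detected with ThioGlo1 (50uM) fluorescence at Ex340nm/Em540nm, read immediately and after 20 min at room temperature. Enzyme, 20 nM in HEPES pH 7.5 buffer, saw compounds 15 min before adding 75uM H3(1-25) peptide and 70uM acetyl-CoA.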
TDP1 cell CPT: growth inhibition of DT40 Tdp1-/-;hTDP1 cells with camptothecin (screen for TDP1 inhibitors); chicken DT40 Tdp1-/-;hTDP1 cells + 20 nM CPT, ATP luminescence, 48 h; Potency, µM (doses to about 46.2 µM), for inactives: at the highest dose activity change, negative = growth inhibition, hits mostly inhibitors; actives 12% (n = 420,000); also: nearly all actives have a fitted effect of over 55% in size
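Cell growth measured by CellTiter-Glo luminescence after a minimum 48 h, 37 C compound exposure with 20 nM CPT in Tdp1-knockout DT40 cells stably expressing hTDP1, seeded 400/well; qHTS titration format.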
TDP1 block: TDP1 (human) enzyme inhibition; Potency, µM (doses to about 130 µM), inactives show top-dose activity change, negative = inhibition, actives largely listed as inhibitors; actives 0.28% (n = 350,000); recombinant TDP1, AlphaScreen DNA substrate cleavage; Q9NUW8; also: nearly all actives have a fitted effect of over 40% in size
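Here, a 5' biotin and 3' phosphotyrosine-FITC DNA oligonucleotide reports Tdp1 activity: intact substrate bridges AlphaScreen beads, while cleavage leaves a 3' phosphate and drops signal. All incubations at room temperature.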
PLK1 PBD block: PLK1 (human) polo-box domain binding inhibition; P53350; Plk1 PBD binding of FITC phosphopeptide, fluorescence polarization; Potency, µM, for inactives: max response, negative = inhibition, usual class: inhibitors; actives 2.8% (n = 360,000); also: series mostly up to about 57 µM; nearly all actives have a fitted effect of over 65% in size
Target sequence (P53350 whole entry, looked up, the tested form may be a part): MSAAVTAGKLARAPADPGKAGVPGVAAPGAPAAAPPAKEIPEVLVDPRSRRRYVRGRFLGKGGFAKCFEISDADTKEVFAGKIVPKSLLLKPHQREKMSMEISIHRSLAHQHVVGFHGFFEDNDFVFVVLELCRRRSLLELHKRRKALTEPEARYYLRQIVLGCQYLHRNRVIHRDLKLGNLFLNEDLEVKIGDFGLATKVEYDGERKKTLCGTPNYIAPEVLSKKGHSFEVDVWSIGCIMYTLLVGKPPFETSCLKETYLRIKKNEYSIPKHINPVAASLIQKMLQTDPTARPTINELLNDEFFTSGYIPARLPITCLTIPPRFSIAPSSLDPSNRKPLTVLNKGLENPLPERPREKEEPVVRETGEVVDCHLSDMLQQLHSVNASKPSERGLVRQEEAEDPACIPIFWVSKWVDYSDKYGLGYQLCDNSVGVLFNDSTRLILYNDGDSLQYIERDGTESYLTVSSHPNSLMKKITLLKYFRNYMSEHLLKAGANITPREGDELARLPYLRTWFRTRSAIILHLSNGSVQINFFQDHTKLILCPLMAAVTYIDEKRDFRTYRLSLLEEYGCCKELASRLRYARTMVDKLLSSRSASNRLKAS
Active calls of the source: *; ? = inconclusive; . = no result shown; [ ] = dose if it differs, or a comment. Calls follow the shape of the dose curve; as a rule, active = well fitted curve in the direction sought with a large enough effect; inconclusive = small, poorly fitted or top-dose-only effect, or another doubt; inactive = no such curve, though single readings can be large; an effect the other way counts as inactive or inconclusive. % is scaled to controls: 0 for no effect and ±100 for the full control effect; potency is read from the fitted curve at half-maximal effect.

SMILES	TDP1 cell noCPT	VDR inhibitor	KAT2A inh	TDP1 cell CPT	TDP1 block	PLK1 PBD block
CCC(C)C(=O)Nc1nc(C)c(-c2csc(Nc3ccc(Cl)cc3)n2)s1 (configuration not stated)	9.2µM*	3.1%	-20.6%	16.4µM*	6.2%	-14.4%
CCCC(C)Sc1nc2c([nH]1)c(=S)n(C)c(=O)n2C (configuration not stated)	4.61µM*	-2.5%	.	4.61µM*	.	-6.1%
CC12CCC=CC1C(c1ccoc1)N(Cc1ccccc1)C2=O (configuration not stated)	.	-4.1%	.	.	9.7%	.
COc1cc(/C=C/C(=O)Nc2ccncc2)cc(OC)c1OC	?	-11.1%	-2.3%	20.6µM*	5.5%	-7.4%
Cc1cccc(-c2oc3ccc(-c4ccc5c(c4)OCO5)cc3c2C(=O)OCc2ccc(O)cc2)c1	?	-27.4%	0.6%	16.4µM*	.	?
c1ccc(Cc2nn3c(-c4ccncc4)nnc3s2)cc1	-26.6%	?	-5.8%	?	6.2%	23.8µM*
CCOc1ccccc1C(=O)NC1CC2CCCC(C1)N2Cc1ccc(C)cc1 (configuration not stated)	20.6µM*	0.2%	1.5%	?	3.1%	7.5%
O=C(CNC(=O)/C=C/c1ccco1)N=Nc1c(O)[nH]c2ccccc12	-22.3%	-1.7%	-4.7%	6.7%	39.8µM*	?
COc1ccc(-c2sc3cc4c(cc3c2C#Cc2cncn2C)OCO4)cc1	14.6µM*	3.6%	-2.7%	25.9µM*	0.9%	-4.2%
O=C(c1ccc(COc2ccc(Cl)cc2Cl)o1)N1CCCC1	18.4µM*	-14.6%	-19.1%	-29.5%	2.6%	-11.5%
O[C@@H]1CO[C@H]2C1OC[C@@H]2O (some centres not stated)	.	-22.8%	44.6%	.	4.3%	.
C=C1/C=C(\C)[C@](C)(O)C[C@H](O)CC(=O)[C@H](O)[C@@H](O)[C@H](C)C[C@H](C)OC(=O)/C(C)=C/CC/C=C/[C@@H]2O[C@H]2C[C@H](C)C1	.	.	-8.9%	.	0.9%	.
O=C(O)c1ccccc1N/N=C/c1cc(Br)cc(Br)c1O	?	?	-27.3%	-10.8%	9.6%	21.2µM*
Cc1cc(C)c(C(=O)NC2CCCc3c2cnn3-c2cccc(C)c2C)o1 (configuration not stated)	?	6.2%	-6.5%	20.6µM*	7.2%	-16.9%
COc1ccc(S(=O)(=O)NCc2ccncc2)cc1NC(=O)c1ccccc1C	-28.9%	-3.4%	-3.4%	?	1.9%	-15.9%
Cc1ccc(C(=O)NCC(c2ccc(F)cc2)N2CCOCC2)cc1 (configuration not stated)	6.0%	4.7%	?	-0.4%	.	-1.1%
O=C(O)c1sccc1Oc1ccc(NS(=O)(=O)c2ccc(Cl)cc2)cc1	-5.8%	?	-6.0%	0.2%	.	-17.0%
CCN(CC)S(=O)(=O)c1ccc2oc(Nc3ccc4c(c3)OCCO4)nc2c1	23.1µM*	-3.4%	-6.6%	16.4µM*	4.5%	-22.4%
COCCCNC(=O)CN1C(=O)COc2ccc(S(=O)(=O)N3CCCC3)cc21	5.9%	-13.9%	2.6%	2.4%	3.5%	.
COc1ccc2c(c1)-c1nc(NC(=O)c3ccc(C)cc3)sc1CC2	?	-5.3%	-2.7%	?	5.3%	.
CCOc1ccc(-n2c(-c3ccco3)nc3c(cnn3-c3ccc(C)cc3)c2=O)cc1	?	16.5%	-2.7%	?	3.6%	-6.7%
O=C1CC(=O)Nc2cc(S(=O)(=O)N3CCOc4ccc(Cl)cc43)ccc2N1	?	5.4%	-4.3%	?	-2.8%	?
CC(C)(C)N1C(=O)[C@H]2[C@@H](c3ccc(Br)cc3)N3C(=O)N(c4cccc(Cl)c4)C(=O)[C@@]3(Cc3ccccc3)[C@H]2C1=O	20.6µM*	-8.1%	-5.6%	?	-0.4%	2.9%
COC(=O)c1ccc(Cl)c(NC(=O)NC23CC4CC(CC(C4)C2)C3)c1	18.4µM*	-9.7%	-6.6%	23.1µM*	5.9%	-5.2%
O=C(N/N=C/c1ccco1)c1cc(-c2ccccc2)n[nH]1	?	1.8%	-4.6%	?	3.2%	-13.3%
SMILES	TDP1 cell noCPT	VDR inhibitor	KAT2A inh	TDP1 cell CPT	TDP1 block	PLK1 PBD block
Oc1c(Br)cc(/C=N/Nc2ccc(Cl)nn2)cc1Br	?	-24.1%	-1.1%	8.5%	.	?
Cc1ccccc1CNC(=O)C1CCC(=O)N(CC2CCCCC2)C1 (configuration not stated)	-26.1%	9.4%	-4.1%	?	4.4%	-6.8%
Cc1ccc2c(c1)C(c1ccccc1)N(C(=O)c1ccccc1F)CC(=O)N2 (configuration not stated)	?	2.3%	-1.8%	18.4µM*	-5.9%	.
COc1cc(C2=NOC(C(=O)NCc3cccnc3)C2)cc(OC)c1OC (configuration not stated)	?	-5.5%	-2.1%	?	.	-5.6%
CCN(CC)CCNC(=O)c1ccc(Sc2ccc(Cl)cc2)c(NC(C)=O)c1	?	-4.7%	-1.5%	?	3.4%	-7.7%
CC(NC(=O)Cn1nc(C(=O)O)c2ccccc2c1=O)c1ccccc1 (configuration not stated)	-29.3%	-15.5%	3.3%	?	0.4%[56.1 µM]	29.9µM*
OC1CCN(Cc2cccc(Oc3ccccc3)c2)CC1	?	-17.7%	-2.4%	23.1µM*	3.0%	-17.6%
Cc1nnc(SCC(=O)Nc2c(C)n(C)n(-c3ccccc3)c2=O)n1Cc1ccccc1	2.1%	-11.1%	-7.7%	0.3%	2.3%	0.1%
Cc1ccc(S(=O)(=O)N2CCC(=O)N(C(COCc3cccc(Cl)c3)C(C)C)CC2)cc1 (configuration not stated)	20.6µM*	-6.6%	-7.6%	?	2.7%	2.4%
COc1ccc2c(c1)CCc1sc(NC(=O)c3cccc(Br)c3)nc1-2	?	0.6%	-17.7%	?	-4.7%	.
Cc1ccc2c(c1)C(=O)C(=O)N2CC(=O)Nc1ccccc1NC(=O)c1ccccn1	5.8µM*	4.6%	-5.4%	5.17µM*	-0.6%	-13.2%
O=C1CCCN2N=C(SCC(=O)Nc3ccc([N+](=O)[O-])cc3)SC2=N1	-25.4%	?	-0.9%	-27.6%	9.2%	37.7µM*
O=C(NCc1ccc2c(c1)OCO2)c1nnc(Cc2ccc(F)cc2)o1	-11.5%	-12.5%	-0.7%	0.9%	1.3%	-14.5%

Screening results from PubChem.
